This passage reports growth results from PubChem BioAssay (NCI).

This is part of a sample that, as a whole, favours compounds with a hit. Of some 83,000 tested, about 20% had one in any assay.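 How to read the values: 0–100, growth inhibition (40 = 60% inhibited); 0, no net growth; -100 to 0, cell death (-40 = 40% of starting cells died; -100 = all dead).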 Values without a mark were called inactive. Activity calls are given as the source filed them. How the source made its calls: active means growth percent below 10; inactive means the rest.

Test systems include HCT-15 colon; HT29 colon; SNB-75 CNS; SNB-19 CNS; U251 CNS; PC-3 prostate; SK-MEL-5 melanoma; UACC-62 melanoma; LOX IMVI melanoma; SK-MEL-28 melanoma; SK-MEL-2 melanoma; EKVX NSCLC; SN12C renal; UO-31 renal; TK-10 renal; ACHN renal; CAKI-1 renal; A498 renal; CCRF-CEM leukemia; MOLT-4 leukemia.
Test in all cases: NCI-60 one-dose screen, 48 h (100 = growth as untreated, 0 = no growth, -100 = all killed)
Common to all, as to conditions: 10 µM unless noted

For `N#Cc1nc2c(S(=O)(=O)c3ccccc3)c(N)n(Cc3cccnc3)c2nc1C#N`, the growth with HCT-15 colon is 101%; with HT29 colon, 104%; in the experiment on SNB-75 CNS, 57.4%; in the experiment with SNB-19 CNS, 75.9%; in the experiment on U251 CNS, 75.5%; with PC-3 prostate, 67%. Further, the growth in the experiment with SK-MEL-5 melanoma was 93.6%; with UACC-62 melanoma, 85.6%; with LOX IMVI melanoma, 88.3%; with SK-MEL-28 melanoma it was 89.3%; with SK-MEL-2 melanoma it was 111%; with EKVX NSCLC, 76.7%. Also, the growth in the experiment on SN12C renal was 138%; in the experiment with UO-31 renal, 58.4%; in the experiment on TK-10 renal it was 99.2%; with ACHN renal it was 96.2%; in the experiment on CAKI-1 renal it was 96.3%; with A498 renal, 104%. The growth with CCRF-CEM leukemia is 35.3%; with MOLT-4 leukemia, 50%.
For `CCOC(=O)c1c(C)nc2ccccc2c1/C=C/c1ccc(OC)cc1`, the growth is 66% in the experiment on HCT-15 colon; 73.5% in the experiment with HT29 colon; 76.2% in the experiment on SNB-75 CNS; 75.9% with SNB-19 CNS; 79.8% with U251 CNS; 60.2% in the experiment with PC-3 prostate. Moreover, the growth in the experiment with SK-MEL-5 melanoma was 2.63% (active); in the experiment on UACC-62 melanoma it was 45.7%; in the experiment with LOX IMVI melanoma, 68.5%; with SK-MEL-28 melanoma, 96.2%; in the experiment with SK-MEL-2 melanoma, 64.3%; with EKVX NSCLC, 54.9%. Besides, the growth is 79.8% with SN12C renal; 52.3% in the experiment with UO-31 renal; 85.8% with TK-10 renal; 58.8% with ACHN renal; 56.8% with CAKI-1 renal; 77.9% in the experiment with A498 renal. The growth in the experiment on CCRF-CEM leukemia was 56.4%; in the experiment with MOLT-4 leukemia, 26.1%.
Take `C[C@@H]1O[C@@H](O[C@@H]2C[C@H](c3ccc4c(c3O)C(=O)C3=C(C4=O)[C@@]4(O)C(=O)C[C@](C)(O)C[C@@]4(O)C=C3)O[C@H](C)[C@H]2O)C[C@H](O)[C@@H]1O`: the growth was 98.9% in the experiment on HCT-15 colon; 106% in the experiment on HT29 colon; 86.8% in the experiment with SNB-75 CNS; 91.8% in the experiment on SNB-19 CNS; 97.5% in the experiment on U251 CNS; 90.5% with PC-3 prostate. In addition, the growth was 100% in the experiment with SK-MEL-5 melanoma; 94.2% in the experiment with UACC-62 melanoma; 91% in the experiment on LOX IMVI melanoma; 113% with SK-MEL-28 melanoma; 103% in the experiment with SK-MEL-2 melanoma; 102% with EKVX NSCLC. The growth in the experiment with SN12C renal is 94.2%; in the experiment on UO-31 renal it was 78.9%; in the experiment on TK-10 renal, 101%; with ACHN renal, 102%; in the experiment with CAKI-1 renal, 88.1%; in the experiment on A498 renal it was 95%. The growth was 93.8% in the experiment on CCRF-CEM leukemia and 91.5% in the experiment with MOLT-4 leukemia.
For `CCCCCCC(=O)Nc1ncc(Cc2ccc(C)cc2)s1`, the growth with HCT-15 colon was 35.5%; with HT29 colon it was 15.4%; in the experiment on SNB-75 CNS it was -0.16% (active); in the experiment on SNB-19 CNS, 44.2%; with U251 CNS it was 39%; in the experiment with PC-3 prostate it was 41.7%. Besides, the growth was 36.9% in the experiment with SK-MEL-5 melanoma; 31.1% with UACC-62 melanoma; 44.1% in the experiment with LOX IMVI melanoma; 66.5% with SK-MEL-28 melanoma; 63.4% in the experiment on SK-MEL-2 melanoma; 53.4% in the experiment with EKVX NSCLC. The growth in the experiment on SN12C renal is 49.4%; in the experiment with UO-31 renal it was 44.8%; in the experiment on TK-10 renal, 65.8%; in the experiment on ACHN renal, 46.3%; with CAKI-1 renal, 35.2%; in the experiment with A498 renal, 19.5%. In addition, the growth with CCRF-CEM leukemia is 21.3%; in the experiment on MOLT-4 leukemia it was 35.2%.
As for `CC1(C)CC2=C3C=C[C@@H]4[C@@]5(C)CC[C@H](O)C(C)(C)[C@@H]5CC[C@@]4(C)[C@]3(C)CC[C@@]2(C(=O)O)CC1=O`, the growth with HCT-15 colon was 28%; in the experiment on HT29 colon it was 35.7%; in the experiment on SNB-75 CNS it was 16.8%; in the experiment on SNB-19 CNS, 68.9%; with U251 CNS, 32.3%; with PC-3 prostate, 45%. Also, the growth was 25.3% in the experiment with SK-MEL-5 melanoma; 53.6% with UACC-62 melanoma; 46.9% in the experiment with LOX IMVI melanoma; 30.9% in the experiment with SK-MEL-28 melanoma; 37.1% in the experiment on SK-MEL-2 melanoma; 61.4% in the experiment on EKVX NSCLC. In addition, the growth in the experiment with SN12C renal is 54.4%; with UO-31 renal, 16.5%; in the experiment with TK-10 renal, 33.5%; in the experiment with ACHN renal it was 13%; in the experiment on CAKI-1 renal it was 28.2%; with A498 renal, 57%. For the same molecule, the growth is 25.2% with CCRF-CEM leukemia and 44.2% with MOLT-4 leukemia.
Regarding `N#Cc1c(-c2ccccc2)nc2c(c(-c3ccccc3)nn2-c2ccccc2)c1-c1ccc(N2CCOCC2)cc1`, the growth in the experiment on HCT-15 colon was 37.3%; with HT29 colon it was 52.4%; in the experiment with SNB-75 CNS it was 86.9%; in the experiment on SNB-19 CNS it was 94.5%; in the experiment with U251 CNS, 65.9%; in the experiment with PC-3 prostate it was 81.7%. For the same molecule, the growth is 98.8% with SK-MEL-5 melanoma; 106% with UACC-62 melanoma; 51.6% in the experiment on LOX IMVI melanoma; 107% in the experiment with SK-MEL-28 melanoma; 102% in the experiment with SK-MEL-2 melanoma; 103% with EKVX NSCLC. For the same molecule, the growth in the experiment with SN12C renal was 93.4%; with UO-31 renal, 70.3%; with TK-10 renal it was 101%; in the experiment with ACHN renal, 103%; in the experiment with CAKI-1 renal, 81.8%; in the experiment with A498 renal, 95.1%. The growth is 64.6% in the experiment on CCRF-CEM leukemia and 62.7% in the experiment with MOLT-4 leukemia.
Regarding `CCNc1nc(-c2ccc(F)cc2)c(C#N)c(=O)n1C`, the growth is 56.8% in the experiment on HCT-15 colon; 57.2% in the experiment with HT29 colon; 37.9% in the experiment with SNB-75 CNS; 60.6% in the experiment on SNB-19 CNS; 65.2% with U251 CNS; 42.8% in the experiment with PC-3 prostate. For the same molecule, the growth in the experiment with SK-MEL-5 melanoma is 57.3%; in the experiment on UACC-62 melanoma, 44%; with LOX IMVI melanoma, 63.2%; in the experiment on SK-MEL-28 melanoma it was 77.5%; in the experiment on SK-MEL-2 melanoma it was 77.8%; with EKVX NSCLC, 29.1%. Besides, the growth with SN12C renal was 69.1%; in the experiment with UO-31 renal it was 41.2%; in the experiment with TK-10 renal, 34%; with ACHN renal, 52.5%; in the experiment with CAKI-1 renal, 53.3%; in the experiment with A498 renal it was -9.07% (active). Also, the growth with CCRF-CEM leukemia is 85.9%; in the experiment with MOLT-4 leukemia it was 71.6%.
